Test results from PubChem BioAssay (EPA / NIEHS).
Inconclusive results are not listed. Active and inactive are the calls of the source. Rule for the calls, unless noted: active = hit-call score of the fitted dose curve at least 0.9, where 1 is the maximum; inactive = score below 0.9.

Columns and labels:
[1] = target: Nuclear receptor subfamily 4 group A member 2 (Homo sapiens) (UniProt P43354); experiment: ATG_NURR1_TRANS: Attagene TRANS-FACTORIAL HepG2 Assay for human Nuclear Receptor Related Protein 1 (NURR1) (AID 2282985; active = hit-call score of the fitted dose curve at least 0.9, where 1 is the maximum); conditions: HepG2 Attagene TRANS reporter, mRNA readout
Sequence of Nuclear receptor subfamily 4 group A member 2 (Homo sapiens) (P43354 whole entry, looked up): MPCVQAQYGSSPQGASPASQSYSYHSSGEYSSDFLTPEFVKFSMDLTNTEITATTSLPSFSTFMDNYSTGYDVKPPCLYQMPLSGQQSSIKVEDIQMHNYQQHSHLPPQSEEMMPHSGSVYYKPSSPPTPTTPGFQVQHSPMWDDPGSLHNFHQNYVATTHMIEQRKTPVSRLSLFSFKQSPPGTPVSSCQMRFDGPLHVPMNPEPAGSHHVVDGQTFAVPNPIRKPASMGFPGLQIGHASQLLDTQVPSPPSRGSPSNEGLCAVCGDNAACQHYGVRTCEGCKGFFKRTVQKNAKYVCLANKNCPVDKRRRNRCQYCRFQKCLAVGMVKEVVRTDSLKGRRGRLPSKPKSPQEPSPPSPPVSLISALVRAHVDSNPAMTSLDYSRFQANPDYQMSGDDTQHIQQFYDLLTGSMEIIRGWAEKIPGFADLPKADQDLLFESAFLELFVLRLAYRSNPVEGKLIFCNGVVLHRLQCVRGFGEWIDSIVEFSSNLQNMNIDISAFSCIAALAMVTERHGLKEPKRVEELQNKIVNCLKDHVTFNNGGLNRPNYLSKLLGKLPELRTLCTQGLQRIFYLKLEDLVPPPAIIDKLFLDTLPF
Outline: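 After 24 h chemical dosing, total RNA from transiently transfected HepG2 cells was reverse-transcribed and reporter cDNA PCR-amplified, FAM-labelled and analysed by capillary electrophoresis. Activity fitted in positive direction, DMSO as negative control.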

[2] = target: Transcriptional activator Myb (Homo sapiens) (UniProt P10242); experiment: ATG_Myb_CIS: Attagene CIS-FACTORIAL HepG2 Assay for human Myeloblastosis (Myb) Proto-Oncogene Transcription Factor (AID 2282986); conditions: HepG2 Attagene CIS-FACTORIAL Myb reporter transcription; actives raise or lower the signal
Sequence of Transcriptional activator Myb (Homo sapiens) (P10242 whole entry, looked up): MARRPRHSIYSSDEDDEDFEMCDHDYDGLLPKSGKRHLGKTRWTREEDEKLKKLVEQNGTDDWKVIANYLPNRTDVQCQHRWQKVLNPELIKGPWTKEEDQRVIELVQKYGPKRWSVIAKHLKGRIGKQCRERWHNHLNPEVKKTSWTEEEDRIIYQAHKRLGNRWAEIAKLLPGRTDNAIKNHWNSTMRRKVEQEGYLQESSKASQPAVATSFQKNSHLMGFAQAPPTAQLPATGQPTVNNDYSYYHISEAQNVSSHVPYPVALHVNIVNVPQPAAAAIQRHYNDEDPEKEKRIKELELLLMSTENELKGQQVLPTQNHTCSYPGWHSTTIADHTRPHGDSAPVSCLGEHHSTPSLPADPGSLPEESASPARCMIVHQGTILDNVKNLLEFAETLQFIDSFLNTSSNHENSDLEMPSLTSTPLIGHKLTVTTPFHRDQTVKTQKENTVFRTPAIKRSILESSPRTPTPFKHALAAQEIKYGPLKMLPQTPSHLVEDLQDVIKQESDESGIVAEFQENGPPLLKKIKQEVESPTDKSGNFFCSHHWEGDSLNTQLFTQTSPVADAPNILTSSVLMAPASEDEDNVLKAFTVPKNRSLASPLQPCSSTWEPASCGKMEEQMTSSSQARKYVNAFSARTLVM
Outline: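 Endogenous transcription factor activity at a Myb-responsive cis element is reported in human liver HepG2 cells after 24 h chemical treatment. Reporter mRNA is detected by RT-PCR and capillary electrophoresis fluorescence, with DMSO as baseline.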

[3] = target: Nuclear respiratory factor 1 (Homo sapiens) (UniProt Q16656); experiment: ATG_NRF1_CIS: Attagene CIS-FACTORIAL HepG2 Assay for human Nuclear Respiratory Factor 1 (NRF1) Orphan Gene (AID 2282987); conditions: HepG2 NRF1 cis-element reporter, Attagene multiplex; actives raise or lower the signal
Sequence of Nuclear respiratory factor 1 (Homo sapiens) (Q16656 whole entry, looked up): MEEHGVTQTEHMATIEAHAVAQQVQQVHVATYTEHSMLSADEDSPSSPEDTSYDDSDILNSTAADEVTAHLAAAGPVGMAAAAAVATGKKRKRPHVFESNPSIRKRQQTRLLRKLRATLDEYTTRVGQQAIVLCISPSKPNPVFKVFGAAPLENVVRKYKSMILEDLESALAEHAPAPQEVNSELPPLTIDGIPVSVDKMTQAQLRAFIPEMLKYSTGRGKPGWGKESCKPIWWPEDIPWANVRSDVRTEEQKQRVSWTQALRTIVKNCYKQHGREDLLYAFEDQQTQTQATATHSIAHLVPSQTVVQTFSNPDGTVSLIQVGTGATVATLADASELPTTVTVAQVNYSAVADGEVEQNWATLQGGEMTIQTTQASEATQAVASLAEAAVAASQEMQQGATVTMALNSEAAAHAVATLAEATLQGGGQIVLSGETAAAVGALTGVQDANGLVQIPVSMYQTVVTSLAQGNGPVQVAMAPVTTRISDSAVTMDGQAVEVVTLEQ
Outline: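 Human hepatoma HepG2 cells carrying transfected promoter-regulated reporter units were incubated with test chemicals for 24 h. Reporter transcripts were measured by RT-PCR plus capillary electrophoresis, and endpoints derived by bidirectional fitting with DMSO as baseline.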

[4] = ATG_NFI_CIS: Attagene CIS-FACTORIAL HepG2 Assay for human Nuclear Factor I (NFI) (AID 2282989); conditions: HepG2 cis-regulatory reporter, NFI response element transcription; actives raise or lower the signal
Outline: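 Cells: human liver HepG2, transiently transfected with promoter-regulated reporter transcription units. Exposure 24 h. Detection: fluorescent RT-PCR products separated by capillary electrophoresis, normalised to DMSO negative control.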

[5] = target: Myc proto-oncogene protein (Homo sapiens) (UniProt P01106); experiment: ATG_Myc_CIS: Attagene CIS-FACTORIAL HepG2 Assay for human Myelocytomatosis (Myc) Proto-Oncogene Transcription Factor (AID 2282990); conditions: HepG2, Attagene cis-reporter transcription factor activity; actives raise or lower the signal
Sequence of Myc proto-oncogene protein (Homo sapiens) (P01106 whole entry, looked up): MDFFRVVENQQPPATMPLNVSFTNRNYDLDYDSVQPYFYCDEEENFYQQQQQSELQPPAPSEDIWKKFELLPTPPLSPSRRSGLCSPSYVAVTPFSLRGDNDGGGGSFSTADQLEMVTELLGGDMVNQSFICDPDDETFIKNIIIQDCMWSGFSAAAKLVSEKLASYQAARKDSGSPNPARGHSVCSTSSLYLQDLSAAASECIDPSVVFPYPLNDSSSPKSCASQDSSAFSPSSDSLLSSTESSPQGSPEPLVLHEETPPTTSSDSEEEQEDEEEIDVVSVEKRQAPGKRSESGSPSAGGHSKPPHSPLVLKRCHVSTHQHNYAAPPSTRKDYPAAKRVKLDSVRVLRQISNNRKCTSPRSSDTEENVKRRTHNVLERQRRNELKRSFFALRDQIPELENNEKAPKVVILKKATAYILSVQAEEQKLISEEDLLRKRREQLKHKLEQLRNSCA
Outline: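 HepG2 cells transiently transfected with multiple cis-promoter-driven reporter transcription units, so endogenous TF activity is read. After 24 h compound exposure, reporter mRNA was quantified by RT-PCR, 6-FAM labelling, HpaI digestion and capillary electrophoresis; bidirectional fit versus DMSO.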

[6] = ATG_NF_kB_CIS: Attagene CIS-FACTORIAL HepG2 Assay for human Nuclear Factor Kappa B (NF-kB) (AID 2282991); conditions: HepG2 Attagene cis-factorial NF-kB reporter mRNA; actives raise or lower the signal
Outline: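 Multiplexed cis-reporter assay in transiently transfected HepG2. 24 h treatment; RNA isolated, RT-PCR, labelled fragments resolved by CE. DMSO baseline.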

[7] = ATG_NRF2_ARE_CIS: Attagene CIS-FACTORIAL HepG2 Assay for human Nuclear Factor Erythroid 2 Related Factor 2 (NFR2) response to Antioxidant Response Elements (ARE) (AID 2282992); conditions: HepG2 Attagene ARE/NRF2 reporter, transcription factor activity; actives raise or lower the signal;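 for AC50: reporter mRNA level measured by RT-PCR and capillary electrophoresis fluorescence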
Outline: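 Multiplexed reporter mRNA profiling in HepG2 after a 24 h chemical exposure. Curves fitted in both directions relative to DMSO negative control.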

[8] = ATG_Oct_MLP_CIS: Attagene CIS-FACTORIAL HepG2 Assay for human Octamer-Binding Transcription Factor (Oct) (AID 2282993); conditions: HepG2 Attagene cis-factorial Oct reporter, mRNA; actives raise or lower the signal
Outline: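 HepG2, transient MRTU transfection, cis promoter elements; 24 h dosing; RT-PCR/CE fluorescence read-out of reporter mRNA; fit both directions vs DMSO.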

[9] = BSK_3C_TissueFactor: BioMAP Diversity Plus: 3C Assay for Tissue Factor Biomarker Activity (AID 2282997); conditions: BioMAP 3C HUVEC, tissue factor biomarker readout; actives raise or lower the signal
Outline: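 Dosing of human umbilical vein endothelial cells preceded a 24 h incubation. Tissue Factor was then read by ELISA, with increases and decreases both scored relative to DMSO controls.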

[10] = target: Cellular tumor antigen p53 (Homo sapiens) (UniProt P04637); experiment: ATG_p53_CIS: Attagene CIS-FACTORIAL HepG2 Assay for human p53 Transcription Factor (AID 2282994); conditions: HepG2 p53 cis-element reporter, Attagene mRNA; actives raise or lower the signal
Sequence of Cellular tumor antigen p53 (Homo sapiens) (P04637 whole entry, looked up): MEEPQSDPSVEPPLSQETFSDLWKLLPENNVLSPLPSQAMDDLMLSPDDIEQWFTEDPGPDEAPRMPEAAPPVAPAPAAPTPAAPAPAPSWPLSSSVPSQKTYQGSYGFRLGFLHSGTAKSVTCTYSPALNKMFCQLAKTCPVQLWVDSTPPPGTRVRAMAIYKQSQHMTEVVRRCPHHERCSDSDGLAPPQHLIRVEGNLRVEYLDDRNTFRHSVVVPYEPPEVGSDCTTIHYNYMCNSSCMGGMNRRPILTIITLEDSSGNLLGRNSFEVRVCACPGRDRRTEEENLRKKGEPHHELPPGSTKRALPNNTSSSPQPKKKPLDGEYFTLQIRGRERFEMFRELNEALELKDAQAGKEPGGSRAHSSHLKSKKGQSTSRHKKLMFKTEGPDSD
Outline: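 Multiplexed reporter mRNA assay in human HepG2 liver cells; cis-regulated units report endogenous factor activity. Values come from bidirectional curve fitting against DMSO negative control after 24 h treatment.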

Measured: AC50

O=C(Nc1ccccc1-c1ccc(Cl)cc1)c1cccnc1Cl
inactive: [1] | [2] | [3] | [4] | [5] | [6] | [9]
active: [7] 8.77 µM | [8] 7.03 µM

O=c1n(Cl)c(=O)n(Cl)c(=O)n1Cl
inactive: [1] | [2] | [3] | [4] | [5] | [6] | [7] | [8] | [9]

CCNP(=S)(OC)O/C(C)=C/C(=O)OC(C)C (stereo not given)
active: [7] 7.44 µM
inactive: [1] | [2] | [3] | [4] | [5] | [6] | [8] | [9]

COCc1cnc(C2=NC(C)(C(C)C)C(=O)N2)c(C(=O)O)c1 (stereo not given)
inactive: [1] | [2] | [3] | [4] | [5] | [7] | [8] | [9]

CCCC(=NOCC)C1=C(O)CC(CC(C)SCC)CC1=O (stereo not given)
inactive: [1] | [2] | [3] | [4] | [5] | [7] | [8] | [9]

C=C(C)CN(CC)c1c([N+](=O)[O-])cc(C(F)(F)F)cc1[N+](=O)[O-]
active: [7] 4.69 µM
inactive: [1] | [2] | [3] | [4] | [5] | [8] | [10] | [9]

CCN(CC)C(=O)C(C)Oc1cccc2ccccc12 (stereo not given)
inactive: [1] | [2] | [3] | [4] | [5] | [10] | [9]
active: [7] 0.485 µM | [8] 4.2 µM

COc1cc(OC)nc(NC(=O)NS(=O)(=O)c2ncccc2OCC(F)(F)F)n1
inactive: [1] | [2] | [3] | [4] | [5] | [7] | [8] | [9]

Cc1nc(N(C)C)nc(OC(=O)N(C)C)c1C
inactive: [1] | [2] | [3] | [4] | [5] | [7] | [8] | [9]

CCSC(=O)N1CCCCCC1
inactive: [1] | [2] | [3] | [4] | [5] | [6] | [7] | [8] | [10] | [9]

CC1(C)C(C=C(Cl)Cl)C1C(=O)OC(C#N)c1cccc(Oc2ccccc2)c1 (stereo not given)
active: [7] 0.723 µM
inactive: [1] | [2] | [3] | [4] | [5] | [8] | [9]

Cc1c(COC(=O)[C@@H]2[C@H](/C=C(\Cl)C(F)(F)F)C2(C)C)cccc1-c1ccccc1
inactive: [1] | [2] | [3] | [4] | [5] | [7] | [8] | [9]

CC(C)=CC1C(C(=O)OCc2coc(Cc3ccccc3)c2)C1(C)C (stereo not given)
inactive: [2] | [3] | [4] | [5] | [9]
active: [1] 33.9 µM | [7] 13.8 µM | [8] 6.38 µM

CCNC(=O)NC(=O)C(C#N)=NOC
inactive: [1] | [2] | [3] | [4] | [5] | [7] | [8] | [9]

CC(C)N1C(=O)c2ccccc2NS1(=O)=O
active: [7] 33 µM
inactive: [2] | [3] | [4] | [5] | [8] | [10] | [9]

COCC(=O)N(c1c(C)cccc1C)C(C)C(=O)OC (stereo not given)
active: [7] 50 µM
inactive: [2] | [3] | [4] | [5] | [8] | [10] | [9]

COC(=O)NS(=O)(=O)c1ccc(N)cc1
inactive: [2] | [3] | [4] | [5] | [6] | [7] | [8] | [9]

O=C(O)c1c(Cl)ccc2cc(Cl)cnc12
inactive: [2] | [3] | [4] | [5] | [6] | [7] | [8] | [9]

OC(c1ccc(Cl)cc1)(c1ccc(Cl)cc1)C(Cl)(Cl)Cl
inactive: [2] | [3] | [4] | [5] | [6] | [7] | [8]
active: [9] 25.6 µM

Nc1c(Cl)c(Cl)nc(C(=O)O)c1Cl
inactive: [1] | [2] | [3] | [4] | [5] | [8] | [9]
active: [7] 50 µM

COc1cc(Cl)c(OC)cc1Cl
inactive: [2] | [3] | [4] | [5] | [7] | [8] | [9]

CC1(C)CON(Cc2ccccc2Cl)C1=O
inactive: [2] | [3] | [4] | [5] | [8] | [9]
active: [7] 44.1 µM

CCOc1nc(C(Cl)(Cl)Cl)ns1
active: [7] 22.9 µM | [8] 43.5 µM
inactive: [2] | [3] | [4] | [5] | [9]

Cc1cnc(C2=NC(C)(C(C)C)C(=O)N2)c(C(=O)O)c1 (stereo not given)
active: [7] 13 µM
inactive: [2] | [3] | [4] | [5] | [8] | [9]
